Results as given in the supplement of paper PMC11624193, “Coupling cellular drug-target engagement to downstream pharmacology with CeTEAM” (Nature Communications, 2024).
A number with no mark means an inactive call.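 The calls were made as follows: active = log2 fold change beyond 2 SD from the library mean after excluding viability outliers; inactive = within 2 SD.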

The molecules below were run against PARP1 L713F-nLuc biosensor (HCT116) (UniProt P09874) (assay: PARP1 L713F-nLuc/akaLuc ratio relative to DMSO control (biosensor stabilization) (fold change); higher = more PARP1 biosensor stabilization (target engagement / stabilizer), active = hit call of the paper). Details: stock concentration (mM; final µM = stock mM x 1): 10; 24 h.
Sequence of PARP1 L713F-nLuc biosensor (HCT116) (P09874 whole entry L713F, looked up): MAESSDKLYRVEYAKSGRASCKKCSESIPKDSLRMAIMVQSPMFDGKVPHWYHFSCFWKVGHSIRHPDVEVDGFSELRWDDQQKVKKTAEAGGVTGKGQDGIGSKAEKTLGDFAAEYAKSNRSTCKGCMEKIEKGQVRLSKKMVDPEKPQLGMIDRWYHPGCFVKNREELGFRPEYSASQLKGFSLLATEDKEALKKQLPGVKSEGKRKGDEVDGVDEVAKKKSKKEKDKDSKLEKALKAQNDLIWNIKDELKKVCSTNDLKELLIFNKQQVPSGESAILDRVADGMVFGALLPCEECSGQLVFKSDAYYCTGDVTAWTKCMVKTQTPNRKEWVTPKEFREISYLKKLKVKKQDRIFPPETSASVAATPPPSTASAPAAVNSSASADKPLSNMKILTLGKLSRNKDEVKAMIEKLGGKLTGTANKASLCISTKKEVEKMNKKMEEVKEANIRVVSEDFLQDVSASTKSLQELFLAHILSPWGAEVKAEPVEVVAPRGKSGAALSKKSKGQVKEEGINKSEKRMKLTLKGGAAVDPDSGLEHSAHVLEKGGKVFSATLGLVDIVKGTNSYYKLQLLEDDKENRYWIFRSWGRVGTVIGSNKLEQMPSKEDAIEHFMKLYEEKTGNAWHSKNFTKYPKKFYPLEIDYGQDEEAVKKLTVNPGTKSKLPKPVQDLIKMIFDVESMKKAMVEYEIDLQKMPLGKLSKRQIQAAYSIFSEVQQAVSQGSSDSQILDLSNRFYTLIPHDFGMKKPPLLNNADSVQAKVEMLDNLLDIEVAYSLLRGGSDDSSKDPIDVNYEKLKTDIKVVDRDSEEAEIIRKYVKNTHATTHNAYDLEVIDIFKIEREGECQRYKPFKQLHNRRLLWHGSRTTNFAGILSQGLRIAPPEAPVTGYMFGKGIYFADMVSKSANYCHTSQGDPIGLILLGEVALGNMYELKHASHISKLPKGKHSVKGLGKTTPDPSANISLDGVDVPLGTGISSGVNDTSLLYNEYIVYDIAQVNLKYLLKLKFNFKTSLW
In the case of `CCCS(=O)(=O)Nc1ccc(F)c(C(=O)c2c[nH]c3ncc(-c4ccc(Cl)cc4)cc23)c1F` [Vemurafenib (PLX4032, RG7204)], the “PARP1 L713F-nLuc/akaLuc ratio” value is reported as 0.608. In the case of `Cn1cc(CCn2cnc(-c3cnn(C)c3)c2-c2ccc(C#N)cc2)cn1`, the “PARP1 L713F-nLuc/akaLuc ratio” value is reported as 0.997. `CCN(C(=O)c1cc(F)ccc1Oc1cncnc1N1CC2(CCN(C[C@H]3CC[C@H](NS(=O)(=O)CC)CC3)CC2)C1)C(C)C` was tested, and the “PARP1 L713F-nLuc/akaLuc ratio” value was 0.797. For `C=CC(=O)N1CCC(Oc2cc3c(Nc4ccc(Cl)c(Cl)c4F)ncnc3cc2OC)CC1` [Poziotinib (HM781-36B)], the “PARP1 L713F-nLuc/akaLuc ratio” value was 1.28. For `Nc1[nH]c(=O)nc2c1ncn2[C@@H]1O[C@H](CO)[C@@H](O)[C@H]1O` [Crotonoside], the “PARP1 L713F-nLuc/akaLuc ratio” value was 0.835. With `O=C(c1ccc(/C=C/c2n[nH]c3ccccc23)cc1)N1CCNCC1` the “PARP1 L713F-nLuc/akaLuc ratio” value was 1.3. With `N#CCC1CCN(c2nc(Nc3ccc(N4CCC(O)CC4)cc3)c3c(=O)[nH]ncc3n2)CC1` [Gusacitinib] the “PARP1 L713F-nLuc/akaLuc ratio” value was 0.883. In the case of `O=c1c2c([nH]n1-c1nc3ccccc3s1)CCCC2`, the “PARP1 L713F-nLuc/akaLuc ratio” value is reported as 0.788. `CN[C@@H](C)C(=O)N[C@H]1CN(C(=O)CC(C)C)CC[C@H]2CC[C@@H](C(=O)NC(c3ccccc3)c3ccccc3)N2C1=O` was tested, and the “PARP1 L713F-nLuc/akaLuc ratio” value was 0.738. In the case of `O=c1[nH]c(N2CCC3(CC2)CN(CCO)c2cc(F)cc(F)c23)nc2c1CCCC2`, the “PARP1 L713F-nLuc/akaLuc ratio” value is reported as 0.755. For `COCCOc1cnc2ccn([C@H](C)c3nnc4c(F)cc(-c5cnn(C)c5)cn34)c(=O)c2c1`, the “PARP1 L713F-nLuc/akaLuc ratio” value was 0.857. `C=C(C)[C@@H](CC=C(C)C)C[C@@]12C[C@@H](CC=C(C)C)C(C)(C)[C@@](CC=C(C)C)(C(=O)C(C(=O)c3ccc(O)c(O)c3)=C1O)C2=O` [Garcinol] was tested, and the “PARP1 L713F-nLuc/akaLuc ratio” value was 0.631. With `Cc1c(-c2cnccn2)ssc1=S` [Oltipraz] the “PARP1 L713F-nLuc/akaLuc ratio” value was 0.846. For `CC1=C2C(=O)O[C@@H](c3ccoc3)[C@]2(C)CCC1` [Fraxinellone], the “PARP1 L713F-nLuc/akaLuc ratio” value was 0.831. `NC(=O)c1cnc2[nH]ccc2c1N[C@@H]1[C@@H]2CC3C[C@H]1C[C@@](O)(C3)C2` was tested, and the “PARP1 L713F-nLuc/akaLuc ratio” value was 0.774. For `N#CCC1(n2cc(-c3ncnc4[nH]ccc34)cn2)CN(C2CCN(C(=O)c3ccnc(C(F)(F)F)c3F)CC2)C1` [Itacitinib], the “PARP1 L713F-nLuc/akaLuc ratio” value was 0.6. `O=c1ncccn1[C@@H]1O[C@H](CO)[C@@H](O)[C@H]1O` [Zebularine] was tested, and the “PARP1 L713F-nLuc/akaLuc ratio” value was 0.711. For `CO[C@H]1C(=O)[C@]2(C)[C@@H](OC)C[C@H]3OC[C@@]3(OC(C)=O)[C@H]2[C@H](OC(=O)c2ccccc2)[C@]2(O)C[C@H](OC(=O)[C@H](O)[C@@H](NC(=O)OC(C)(C)C)c3ccccc3)C(C)=C1C2(C)C` [Cabazitaxel], the “PARP1 L713F-nLuc/akaLuc ratio” value was 1.2. For `O=C(c1cc(Cc2n[nH]c(=O)c3ccccc23)ccc1F)N1CC(CNC2CC2)C1` [Venadaparib], the “PARP1 L713F-nLuc/akaLuc ratio” value was 5.9 (active). For `COC(=O)c1ccc(OC(=O)CCCCCCC(=O)NO)cc1` [Remetinostat], the “PARP1 L713F-nLuc/akaLuc ratio” value was 1.25. For `O=C(Nc1cccc(Nc2nccc(Nc3cccc(C(F)(F)F)c3)n2)c1)C1CC1` [Aurora kinase inhibitor-3], the “PARP1 L713F-nLuc/akaLuc ratio” value was 1.49. With `CCCC(=O)c1c(O)c(Cc2c(O)c(Cc3c(O)c(C)c(OC)c(C(=O)CCC)c3O)c(O)c(C(=O)[C@@H](C)CC)c2O)c(O)c(C)c1OC` [Agrimol B] the “PARP1 L713F-nLuc/akaLuc ratio” value was 1.14. For `NC[C@@](O)(c1ccc(Cl)cc1)c1ccc(-c2cn[nH]c2)cc1`, the “PARP1 L713F-nLuc/akaLuc ratio” value was 0.809. In the case of `COc1ccccc1C(=O)Nc1cc2c(cc1N1CCCCC1)n(C)c(=O)n2C`, the “PARP1 L713F-nLuc/akaLuc ratio” value is reported as 1.25. With `O=C(c1ccc(C(=O)N2CCC(N3CCCC3)CC2)c(Nc2ccccc2)c1)N1CCC(N2CCCC2)CC1` the “PARP1 L713F-nLuc/akaLuc ratio” value was 0.936. `C=CC[C@@H]1/C=C(\C)C[C@H](C)C[C@H](OC)[C@H]2O[C@@](O)(C(=O)C(=O)N3CCCC[C@H]3C(=O)O[C@H](/C(C)=C/[C@@H]3CC[C@@H](O)[C@H](OC)C3)[C@H](C)[C@@H](O)CC1=O)[C@H](C)C[C@@H]2OC` [Tacrolimus (FK506)] was tested, and the “PARP1 L713F-nLuc/akaLuc ratio” value was 0.7. `O=c1oc2cc(O)ccc2c2ccccc12` [Urolithin B] was tested, and the “PARP1 L713F-nLuc/akaLuc ratio” value was 0.914.
